This note sets out measurements from PubChem BioAssay AID651812 (National Center for Advancing Translational Sciences (NCATS), 2012).

In all, about 2,100 compounds went through this assay and about 650 (31%) were called active. Another 16% or so got no clear call; they are omitted. The call rests on the fitted dose curve; in most records, active means well fitted inhibition curve with a large enough effect; inconclusive means small, poorly fitted or top-dose-only effect; inactive means flat fitted curve, though single readings scatter. The list shows a part of the results. Where a call stands in place of a potency, no number is given.
Potency means the concentration at half of the fitted maximal effect.

A short description of the assay: qHTS for inhibitors of Vif-A3G interactions: Cherry picks. Further: nearly all actives have a fitted effect of over 80% in size. The settings on record: HeLa A3G-eYFP + Vif (tagged APOBEC3G with the HIV-1 protein that degrades it), 24 h; Potency: eYFP fluorescence increase; series mostly up to 36.9 µM. The method, boiled down:
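Cherry-picked compounds tested at several concentrations on A3G-eYFP/Vif HeLa cells for 24 hours; loss of Vif-driven degradation read as eYFP fluorescence by cytometric plate imaging, 488 nm excitation, 500-530 nm emission.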
Consider `COc1ccc(/C=N/NC(=O)c2cccnc2)cc1CSc1ccccn1`, for which the Potency entry is “inactive”.

Consider `COc1cc(N2CCCC2)c(OC)cc1/C=C1/NC(=S)NC1=O`, for which the Potency was 2.5 µM (active).

For `COc1cc(C(=O)Nc2ccc3c(c2)nc(C)n3C)cc(OC)c1OC`, the Potency result was “inactive”.

`Cc1ccc(-n2c(=O)c3ccc(C(=O)NCc4ccccc4Cl)cc3n(CC(=O)Nc3cccc(Cl)c3)c2=O)cc1`: the Potency result was “inactive”.

Take `C[n+]1ccc(/C=C/c2c[nH]c3ccc(F)cc23)cc1`: the Potency was 14.6 µM (active).

On to `Cc1cccc2cc3c(N)c(C(=O)N4CCc5ccccc54)sc3nc12`, for which the Potency is 8.2 µM (active).

On to `COc1ccccc1N1C(=O)C2C(C(=O)c3ccccc3)=NN(c3ccc(C)cc3)C2C1=O` (stereo not given), for which the Potency result is “inactive”.

On to `CCN1/C(=C/C=C2/SC(=Nc3cccc4ncccc34)N(C)C2=O)Sc2ccccc21`, for which the Potency is 16.4 µM (active).

Regarding `COc1cc(-c2noc(C)c2C#Cc2ccc(N)cc2)cc(OC)c1OC`, the Potency entry is “inactive”.

Turning to `O=S(=O)(Nc1cc(Sc2ncn[nH]2)c(O)c2ccccc12)c1ccccc1`, the Potency result is “inactive”.

`Cc1ccc(NC(=O)c2ccc(NCC3CCCO3)c([N+](=O)[O-])c2)cc1Cl` (stereo not given): the Potency is 16.4 µM (active).

As for `CN(C)CCNc1ccc2ncn3c4ccc(O)cc4c(=O)c1c23`, the Potency is 20.6 µM (active).

As to `Cc1ccc2nc3sc(C(=O)N4CCCc5ccccc54)c(N)c3cc2c1`, the Potency was 14 µM (active).

As to `NC(=O)c1ccc(NC(=O)C#Cc2ccccc2)cc1`, the Potency entry is “inactive”.

With `O=[N+]([O-])c1ccc(/C=C/C2=NN(c3ccccc3)C(c3ccco3)C2)o1` (stereo not given), the Potency was 3.66 µM (active).

`CCNC(=S)N/N=C(\C)c1ccc(N2CCOCC2)cc1`: the Potency entry is “inactive”.

Regarding `CCOC(=O)c1c(C)oc2ccc(N(C(=O)c3ccncc3)S(=O)(=O)c3ccc(Br)cc3)cc12`, the Potency result was “inactive”.

Take `CCOc1ccc(C(=O)C(CCC(CN(C)C)C(=O)c2ccc(OCC)cc2)CN(C)C)cc1` (stereo not given): the Potency entry was “inactive”.

`C/C(=N\NC(=O)C(C)n1nc(C)c([N+](=O)[O-])c1C)c1ccccc1O` (stereo not given): the Potency entry is “inactive”.

As to `C[C@H]1CN([C@@H](C)CO)C(=O)Cc2cc(NC(=O)CCC(F)(F)F)ccc2O[C@H]1CN(C)S(=O)(=O)c1ccc(F)cc1`, the Potency result was “inactive”.

Regarding `Nc1c(C(=O)Nc2nc3ccccc3s2)sc2nc(-c3cccs3)ccc12`, the Potency was 18.4 µM (active).

`O=S(=O)(Nc1ccc(C(O)(C(F)(F)F)C(F)(F)F)cc1)c1ccc(Cl)c2nonc12`: the Potency result was “inactive”.

Regarding `COc1cc(-c2noc(C)c2/C=C/c2ccc(OC(C)=O)cc2)cc(OC)c1OC`, the Potency result is “inactive”.

Turning to `CCOC(=O)c1c(-c2ccc(C)cc2)csc1NC(=O)/C(C#N)=C/c1ccc(O)c(OC)c1`, the Potency result is “inactive”.

Regarding `CC(C)n1cc(NC(=O)c2cc(-c3ccccc3)on2)cn1`, the Potency entry was “inactive”.

Take `COc1ccc(N=Cc2sc(O)c3ccccc23)cc1`: the Potency is 12.5 µM (active).

`Nc1c(C(=O)N/N=C/c2ccc(F)cc2)oc2nc(-c3ccccc3)cc(-c3ccco3)c12`: the Potency is 12.5 µM (active).

Take `CCN(CC)c1ccc(/C=C2\C(=N)N3N=C(CC(=O)N4CCOCC4)SC3=NC2=O)cc1`: the Potency is 0.177 µM (active).

Turning to `O=c1[nH]c2cc(Br)cnc2nc1/C=C(\O)c1ccc(F)cc1`, the Potency is 13 µM (active).

Turning to `CCCCCCc1cc2cc(-c3nnc(-c4ccccc4OC)o3)c(=O)oc2cc1O`, the Potency is 3.53 µM (active).

As for `COc1ccc(CCNC(=O)CC2(CC3=NS(=O)(=O)c4ccccc4N3)CCCC2)cc1OC`, the Potency entry was “inactive”.

On to `O=C(COC(=O)c1ccc(NS(=O)(=O)c2cccs2)cc1)NCc1ccco1`, for which the Potency entry is “inactive”.

For the molecule `Cc1nnc(NC(=O)c2sc3nc(-c4cccs4)cc(C(F)(F)F)c3c2N)s1`, the Potency is 9.2 µM (active).

On to `CC(=O)/C(=C\N(C)C)Sc1ccc(Cl)cc1`, for which the Potency entry is “inactive”.

With `O=C(Nc1nc(-c2ccccn2)cs1)C1CCCC1`, the Potency entry is “inactive”.

`CSc1nc2ccccc2cc1/C=C(\C#N)c1ccccc1`: the Potency entry is “inactive”.

For the molecule `CCC(C)Sc1ccc(-c2nc3cc(C)ccn3c2NC2CCCCC2)cc1` (stereo not given), the Potency result was “inactive”.

On to `Cc1ccc(NC(=O)Cc2ccc(-n3cccc3)cc2)c(C)c1`, for which the Potency result is “inactive”.

As to `O=C(O)c1ccc(N/N=C/C(Br)=C/c2ccccc2)cc1`, the Potency result is “inactive”.

As for `Cc1ccc(N=Cc2c(O)n(-c3nccs3)c(=O)c3ccccc23)c(C)c1`, the Potency is 16.4 µM (active).

As for `Cc1ccccc1NC(=O)CSC1=C(C#N)C(c2ccsc2)CC(=O)N1` (stereo not given), the Potency result was “inactive”.

Take `CCN(CC)c1ccc2cc(-c3nc(-c4cc(OC)c(OC)c(OC)c4)no3)c(=O)oc2c1`: the Potency was 0.58 µM (active).

`CCC/C=N/NC(=O)c1[nH]c2c([N+](=O)[O-])cccc2c1C`: the Potency result was “inactive”.

As for `Nc1c(C(=O)c2ccccc2)sc2nsc(SCCN3CCOCC3)c12`, the Potency was 16.4 µM (active).

With `COC(=O)c1ccc(Oc2cc(C)nc(SC)n2)cc1`, the Potency entry was “inactive”.

Consider `CCN(CC)c1ccc(/C=C/c2cc(-c3ccccc3)c3ccccc3n2)cc1`, for which the Potency is 11.2 µM (active).

`CN(C)c1ccc(C2C=C(c3ccc(Cl)cc3OC(F)F)Nc3ncnn32)cc1` (stereo not given): the Potency result is “inactive”.

Consider `O=C(NCc1ccccc1C(F)(F)F)c1cccc2c1C(=O)c1ccc(N3CCC(N4CCCCC4)CC3)cc1S2(=O)=O`, for which the Potency was 20.6 µM (active).

As for `Nc1ccccc1C=C1Cc2ccccc2C1=O`, the Potency was 16.4 µM (active).

`COc1ccc(N/C=C/c2nc(SC)nnc2C)cc1`: the Potency result is “inactive”.

As to `COc1ccc(NC(=O)C2Cc3c(-c4cccc(C(C)=O)c4)ccnc3O2)cc1` (stereo not given), the Potency result was “inactive”.

Regarding `CCc1ccc2nc(SCC(=O)Nc3ccccc3N3CCOCC3)c(C#N)cc2c1`, the Potency entry was “inactive”.

As to `O=C(/C=C/c1ccccc1)Nc1ncn[nH]1`, the Potency entry was “inactive”.

With `O=C(c1ccccc1)c1c2c(cc3sc4ccccc4[n+]13)-c1cccc3cccc-2c13`, the Potency result is “inactive”.

On to `Cc1nnc(SCC(=O)NCc2ccccc2F)c2nn(-c3ccc(Cl)cc3)c(C)c12`, for which the Potency result is “inactive”.

`Cc1cc(NC(=O)Nc2nnc(N(C)Cc3ccccc3)s2)ccc1Br`: the Potency entry was “inactive”.

Regarding `Cc1ccnc(N/C=C(\C#N)c2nc(-c3cccc(Br)c3)cs2)c1`, the Potency is 14 µM (active).

Consider `COc1ccc2oc(=O)c(-c3nc4ccccc4o3)cc2c1`, for which the Potency was 20.6 µM (active).

On to `Cc1[nH]c2ccccc2c1/C=N/Nc1ccc([N+](=O)[O-])cc1`, for which the Potency is 13 µM (active).

For the molecule `Cc1ccc(-c2csc(NC3OC(=O)c4ccccc43)n2)cc1` (stereo not given), the Potency entry is “inactive”.

With `CCN(CC)c1nc2ccccc2nc1C(C#N)C(=O)NCCc1ccccc1` (stereo not given), the Potency was 3.66 µM (active).

Take `COc1cccc(OCc2nc3ncc(Br)cc3[nH]2)c1`: the Potency entry was “inactive”.

As to `CCCOc1ccccc1C1CC(=O)Nc2cc3c(cc21)OCO3` (stereo not given), the Potency result was “inactive”.

Regarding `CC1(C)Cc2c(sc3ncnc(NNC(=S)NCc4ccccc4)c23)CO1`, the Potency entry is “inactive”.

Take `COc1ccc(NCc2cc3cc4c(cc3n(CC(=O)Nc3cc(C)ccc3C)c2=O)OCCO4)cc1`: the Potency was 2.31 µM (active).

For `COc1ccc2nc(SCC(=O)N3CC(=O)Nc4ccccc43)c(C#N)cc2c1`, the Potency is 23.1 µM (active).

As to `CN(C)c1ccc(/C=C/c2cc[n+](C)cc2)cc1`, the Potency is 15.8 µM (active).

Turning to `COc1cc(-c2cnc3c(NC(C)=O)cc(-c4ccccc4CN(C)C)cn23)cc(OC)c1OC`, the Potency result was “inactive”.

`COc1ccc(-n2c(O)c(/C=N/NS(=O)(=O)c3ccc(C)cc3)c3ccccc3c2=O)cc1OC`: the Potency is 18.4 µM (active).

In the case of `COc1cc(OC)c(C2Nc3cccc4cccc(c34)N2)c(OC)c1`, the Potency entry was “inactive”.

For the molecule `c1ccc(-c2cnn3c(-c4ccccc4)c(-c4ccccc4)nc3n2)cc1`, the Potency is 3.66 µM (active).

On to `C=CCNc1nc2cc(-c3cccc(Cl)c3)sc2c(=O)n1C`, for which the Potency result was “inactive”.

As to `O=C(NC(=S)Nc1ccc(N2CCCCC2)c(Cl)c1)c1ccc2c(c1)OCCO2`, the Potency result was “inactive”.

Consider `Cc1noc(C)c1COc1cccc(C(=O)OCC(=O)N2CC(=O)Nc3ccccc32)c1`, for which the Potency result was “inactive”.

For `CCOC(=O)c1c(C)[nH]c(C(=O)N/N=C/c2cccc(OC)c2)c1C`, the Potency entry was “inactive”.

Regarding `COc1ccc(/C=N/NC(=O)c2[nH]nc3c2CCc2ccccc2-3)cc1OC`, the Potency result is “inactive”.

As for `COc1ccc(-c2ccnc(-c3ccc(O)cc3)n2)cc1`, the Potency result is “inactive”.

For the molecule `COc1ccc(N/C=C/C(=O)c2sc(-c3ccccc3)nc2C)cc1`, the Potency entry was “inactive”.

Regarding `COc1ccc(-c2cc(-c3nnc(COC(=O)c4ccncc4)o3)c3ccccc3n2)cc1OC`, the Potency entry is “inactive”.

In the case of `COc1ccc(NC(=O)C(NC(=O)/C=C\c2ccc3c(c2)OCO3)c2ccccc2)cc1` (stereo not given), the Potency entry is “inactive”.

Regarding `O=C(Nc1cc(=O)[nH]c(=O)[nH]1)c1cc(Cl)ccc1Cl`, the Potency result was “inactive”.

Regarding `Cc1csc(NC(=O)CCC(=O)N(CC(=O)NC2CCCC2)Cc2ccccc2)n1`, the Potency entry is “inactive”.

`COc1cc(/C=C2\SC(=S)N(NC(=O)c3ccccc3O)C2=O)ccc1O`: the Potency was 23.1 µM (active).

Consider `Cc1ccc(S(=O)(=O)CCSc2nc(C)cc(C(F)(F)F)c2C#N)cc1`, for which the Potency was 14 µM (active).

For the molecule `C[C@H](O)[C@@H]1CN2CCc3c([nH]c4ccccc34)[C@@H]2C[C@@H]1N(C)C(=O)c1ccco1`, the Potency entry was “inactive”.

In the case of `Cc1cccc(CSc2nc(-c3cccs3)ccc2C#N)c1`, the Potency entry is “inactive”.

Take `CC(C)NC(=S)N/N=C/c1sc(N2CCCCC2)nc1-c1cccs1`: the Potency was 23.1 µM (active).

Turning to `CC(CC(=O)Nc1ccc2c(c1)c(=O)n(C)n2-c1ccccc1)c1ccccc1` (stereo not given), the Potency entry was “inactive”.

As for `COc1ccccc1CCC(=O)Nc1ccc2c(c1)c(=O)n(C)n2-c1cccs1`, the Potency result is “inactive”.

With `COc1ccccc1N1C(=O)c2cccc3c(C(=O)O)ccc(c23)C1=O`, the Potency entry was “inactive”.

On to `CN(C)c1ccc(C=C2SC(=S)NC2=O)cc1`, for which the Potency is 11.2 µM (active).

Consider `O=C1S/C(=C/c2ccc(N3CCOCC3)o2)C(=O)N1Cc1c(F)cccc1Cl`, for which the Potency is 4.44 µM (active).

`Cc1cc(/C=C2\SC(=S)N(C)C2=O)c(C)n1-c1ccccc1O`: the Potency was 23.1 µM (active).

In the case of `CCCCOc1ccc(-c2cc(C(F)(F)F)c(C#N)c(SCC(=O)O)n2)cc1`, the Potency was 18.4 µM (active).

On to `C=CCN=c1scc(-c2ccc(F)cc2)n1/N=C/c1ccccn1`, for which the Potency result is “inactive”.

For the molecule `CCOc1cc(/C=C/C(=O)c2ccc(OC)c(CN3CCOCC3)c2)cc(Br)c1O`, the Potency was 18.4 µM (active).

In the case of `O=c1[nH]c(-c2cccnc2)nc2sc(-c3ccccc3)cc12`, the Potency result is “inactive”.

For `CCN(CC)c1ccc(/C=c2/sc3nnc(-c4ccccc4C)n3c2=O)cc1`, the Potency was 25.9 µM (active).

With `CCN(CC)c1ccc2c(c1)oc(=O)c1c(Cl)cc(=O)oc12`, the Potency was 23.1 µM (active).

As for `Cc1c(=O)n(OCc2ccc(Cl)cc2)c2ccccc2[n+]1[O-]`, the Potency entry was “inactive”.
